Screening results as filed in PubChem BioAssay.
KB-3-1 tox: kills parental KB-3-1 adenocarcinoma cells | KB-3-1 viability, CellTiter-Glo ATP luminescence, 72 h | Potency, µM (highest dose often 46.1 µM), usual class: cytotoxic | actives 1.4% (n = 400,000) | AID 1347075; also: nearly all actives have a fitted effect of over 60% in size
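Screening of KB-3-1 cells (DMEM, 10% FBS, phenol-red free) ran from lowest to highest compound concentration; after 72 h at 37 °C viability was read luminescently and curves fitted.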
TSG101-PTAP inh: blocks PTAP/TSG101 interaction to inhibit HIV-1 budding; Q99816; Fluorescence polarization, FITC-PTAP peptide / Tsg101 binding; Potency, µM (titrated, usually from 115 µM), actives largely listed as inhibitors; 340,000 tested, under 10 active; AID 493005; active = well fitted inhibition curve with a large enough effect in the main read-out, with a control signal flat, not every such curve was filed as active; inconclusive = small, poorly fitted or top-dose-only effect, or effect the other way, or a change in a side signal; inactive = no such curve, though single readings can be large or run the other way
Target sequence (Q99816 whole entry, looked up): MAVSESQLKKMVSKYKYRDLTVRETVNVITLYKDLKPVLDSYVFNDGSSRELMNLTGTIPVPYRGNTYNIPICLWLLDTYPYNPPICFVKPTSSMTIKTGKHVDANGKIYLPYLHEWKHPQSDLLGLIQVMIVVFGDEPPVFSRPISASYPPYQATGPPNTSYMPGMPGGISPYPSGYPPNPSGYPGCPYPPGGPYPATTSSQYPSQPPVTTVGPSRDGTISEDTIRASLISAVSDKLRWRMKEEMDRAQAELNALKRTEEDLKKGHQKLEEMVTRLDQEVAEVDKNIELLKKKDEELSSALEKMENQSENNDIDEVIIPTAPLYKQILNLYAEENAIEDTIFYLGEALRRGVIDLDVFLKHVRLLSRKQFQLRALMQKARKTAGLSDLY
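Compounds were pin-transferred onto Tsg101 binding domain (10 uM final) in HEPES pH 7.5 buffer, then FITC-PTAP peptide was added at 50 nM final. After 20 min at RT, polarization reported peptide displacement across a qHTS concentration series.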
MCF10A rereplic: induces DNA re-replication in MCF 10a normal breast cells | actives 2.9% (n = 350,000) | Potency, µM (series often up to 46.1 µM), actives largely listed as activators | MCF 10A DNA re-replication, Hoechst nuclear intensity, 48 h; also: nearly all actives have a fitted effect of over 50% in size
RGS4 inh: blocks human RGS4-accelerated GTP hydrolysis. Transcreener GDP fluorescence polarization, RGS4-accelerated GTP hydrolysis. Potency, µM (doses to about 114 µM), hits mostly inhibitors. P49798. actives 0.039% (n = 390,000); also: nearly all actives have a fitted effect of over 75% in size
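MLSMR compounds (23 nl, pin-transferred) preincubated 10 min at room temperature with a 500nM (2x) first reagent, then RGS4 at 900nM (2x) plus Transcreener GDP mix added; fluorescence polarization (620/688 nm) read before and after 90 min at 30 °C.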
SW480 rerep: induces DNA re-replication in SW480 colon adenocarcinoma cells; SW480 DNA re-replication, Hoechst DNA content imaging, 48 h; Potency, µM (top dose mostly 46.1 µM), hits mostly activators; actives 1.8% (n = 340,000); AID 624297; also: nearly all actives have a fitted effect of over 55% in size
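Per well, 250 cells were exposed to pinned compound for 48 hr. Nuclear DNA was visualised with Hoechst (40 min, 37 C) and total object intensity recorded by fluorescence scanning.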
KB-V1 MDR tox: kills drug-selected multidrug resistant KB-V1 cells. KB-V1 MDR cells viability, CellTiter-Glo, 72 h. Potency, µM (titrated, usually from 46.1 µM), usual class: cytotoxic. actives 3.4% (n = 400,000). AID 1347076; also: nearly all actives have a fitted effect of over 60% in size
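KB-V1 cells (P-gp-expressing MDR subline of KB-3-1) in phenol-red-free DMEM with 10% FBS were exposed to library compounds over a concentration series for 72 h at 37 degrees C. Viability read by CellTiter-Glo luminescence; concentration-effect curves fitted after normalization.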
Each line names hits and unclear results; the compound was inactive in the other large screens; ! = a repeat was not active. Sampled rows, rich in hits. Any-hit rate of the full collection: about 6.6%. Unless noted, calls follow the shape of the dose curve; as a rule, active = well fitted curve in the direction sought with a large enough effect; inconclusive = small, poorly fitted or top-dose-only effect, or another doubt; inactive = no such curve, though single readings can be large; an effect the other way counts as inactive or inconclusive.

COc1cccc(N2CC(O)=C(c3nc4ccccc4s3)C2=N)c1	KB-3-1 tox 7.3µM, MCF10A rereplic inconclusive, SW480 rerep 3.7µM, KB-V1 MDR tox 3.3µM
CCOc1ccc(CCNC(=O)Cn2ncn3c(cc4ccccc43)c2=O)cc1OCC	none (no result: KB-3-1 tox, TSG101-PTAP inh, MCF10A rereplic, SW480 rerep, KB-V1 MDR tox)
Cc1cccc(N2CCN(C(=O)CN3CCSc4ccccc43)CC2C)c1 (centres undefined)	KB-V1 MDR tox inconclusive (no result: TSG101-PTAP inh, MCF10A rereplic, SW480 rerep)
CC(C)(C)NC(=O)C(c1ccco1)N(C(=O)Cn1nnc(-c2ccc(F)cc2)n1)c1ccccc1F (centres undefined)	SW480 rerep inconclusive, KB-V1 MDR tox 18.4µM
COc1ccccc1Nc1nc(N)nc(-c2cc3ccccc3o2)n1	MCF10A rereplic inconclusive, SW480 rerep inconclusive, KB-V1 MDR tox inconclusive
CCCCn1nc(C(=O)NCc2ccccc2CN2CCCC2)c2ccccc2c1=O	none
Nc1nc(Cl)nc2c1ncn2[C@@H]1O[C@H](CO)[C@H](O)C1F (some centres undefined)	none (no result: KB-3-1 tox, TSG101-PTAP inh, RGS4 inh, KB-V1 MDR tox)
O=C(NCC(c1ccco1)N1CCCC1)c1ccc(Cl)c(S(=O)(=O)N2CCc3ccccc32)c1 (centres undefined)	KB-3-1 tox 2.3µM, MCF10A rereplic inconclusive, RGS4 inh inconclusive, SW480 rerep inconclusive, KB-V1 MDR tox 1.6µM
CCOc1ccccc1N1CC(C(=O)N(CC)CC(=O)Nc2ccc3c(c2)OCCO3)CC1=O (centres undefined)	SW480 rerep 2.31µM
COc1ccc(CCNC(=O)C2CCN(Cc3nc(-c4cccc(Cl)c4)oc3C)CC2)cc1OC	KB-3-1 tox inconclusive, KB-V1 MDR tox 3.3µM
COc1cccc(CNC(=O)c2ccc(-c3nc(COc4ccccc4)c(C)o3)cc2)c1	none (no result: TSG101-PTAP inh, MCF10A rereplic, SW480 rerep)
Fc1ccc(/C=C/c2nccc3ccccc23)cc1	KB-3-1 tox 18µM (no result: TSG101-PTAP inh, MCF10A rereplic, RGS4 inh, SW480 rerep)
COc1ccc(OC)c(CCNC(=O)Cn2nc(C)c3c(C)n(-c4ccc(C)cc4)nc3c2=O)c1	KB-3-1 tox inconclusive, KB-V1 MDR tox 8.2µM
CC(C)(C)NC(=O)c1ccc(COc2ccc(Cl)cc2Cl)o1	KB-3-1 tox inconclusive, MCF10A rereplic inconclusive, KB-V1 MDR tox 13µM
COc1cccc(CNC(=O)C2CCCN(S(=O)(=O)N(C)c3ccc(F)cc3)C2)c1OC (centres undefined)	KB-3-1 tox inconclusive, KB-V1 MDR tox inconclusive (no result: TSG101-PTAP inh, MCF10A rereplic, SW480 rerep)
COC(=O)c1ccccc1NC(=O)Cn1nnc(-c2ccc(OC)cc2)n1	KB-V1 MDR tox 14.6µM!
ClCC1NCC(c2ccccc2Cl)c2c1[nH]c1ccccc21 (centres undefined)	KB-3-1 tox inconclusive, MCF10A rereplic 3.7µM
O=C(Nc1ccccc1)c1cc([N+](=O)[O-])ccc1NCc1cccnc1	SW480 rerep 1.3µM
CC(C)c1cnc2c(c1SCc1cccc(F)c1)c(=O)n(C)c(=O)n2C	none (no result: KB-3-1 tox, TSG101-PTAP inh, MCF10A rereplic, SW480 rerep, KB-V1 MDR tox)
Cc1ccc(NC(=O)Cn2c(=O)n(CCC(=O)N3CCc4ccccc4C3)c(=O)c3ccccc32)c(C)c1	none (no result: TSG101-PTAP inh, MCF10A rereplic, SW480 rerep)
O=C(N/N=C/c1c[nH]c2ccccc12)c1ccn(Cc2ccc(Cl)cc2Cl)n1	MCF10A rereplic inconclusive
CCN1CCC(O)(C#Cc2ccccc2)CC1	none
Cc1ccc(-c2csc(NC(=O)C3CC(=O)N(c4ccc5c(c4)OCCO5)C3)n2)o1 (centres undefined)	KB-3-1 tox inconclusive, RGS4 inh inconclusive (no result: TSG101-PTAP inh, MCF10A rereplic, SW480 rerep)
Cc1ccc(Nc2nc(-c3c(C)nc4ccccn34)cs2)cc1	KB-3-1 tox 0.021µM, MCF10A rereplic inconclusive, RGS4 inh inconclusive, SW480 rerep inconclusive, KB-V1 MDR tox 0.16µM
CCc1ccccc1NC(=O)C(=O)NCC(c1cccnc1)N1CCc2ccccc21 (centres undefined)	none (no result: TSG101-PTAP inh, MCF10A rereplic, SW480 rerep)
CCC1(c2ccc(Cl)cc2)NC(=O)N(CC(=O)NC2CCCC(C)C2C)C1=O (centres undefined)	SW480 rerep 4.1µM
CN(C(=O)CSc1nc2c(c(=O)[nH]1)CCCC2)C1CCCCC1	MCF10A rereplic inconclusive, KB-V1 MDR tox 16µM
CCOC(=O)c1c(S(=O)(=O)NCC(=O)Nc2cccc(SC)c2)c(C)n(C)c1C	none (no result: TSG101-PTAP inh, MCF10A rereplic, SW480 rerep)
Cc1ccc2nc3c(cc2c1)CN(Cc1ccco1)C(=NCC1CCCO1)S3 (centres undefined)	KB-3-1 tox inconclusive, RGS4 inh inconclusive, SW480 rerep inconclusive, KB-V1 MDR tox inconclusive
Cc1ccc(C)c(Nc2ncnc3c2cnn3-c2ccc(F)cc2)c1	none (no result: TSG101-PTAP inh, MCF10A rereplic, SW480 rerep)
COc1ccc(COC[C@H](C)[C@H](O[Si](C)(C)C)[C@@H](C)[C@H]2OC(=O)[C@H]2C)cc1	none (no result: KB-3-1 tox, TSG101-PTAP inh, MCF10A rereplic, SW480 rerep, KB-V1 MDR tox)
Nc1nc(N)c(S(=O)(=O)c2ccccc2)c(Nc2ccc(Br)cc2)n1	none (no result: TSG101-PTAP inh, MCF10A rereplic, SW480 rerep)
CC(C)Cc1ccc(C(C)C(N)=NCCc2ccccc2)cc1 (centres undefined)	KB-3-1 tox inconclusive, MCF10A rereplic inconclusive, SW480 rerep 6.5µM, KB-V1 MDR tox inconclusive
